AMA1 RON2 block = qHTS for Inhibitors of AMA1-RON; Towards Development of Antimalarial Drug Lead: Primary Screen; Plasmodium falciparum AMA1 (3D7) - RON2 peptide interaction; Potency, µM (top dose mostly 58.2 µM), without a hit: at the top dose activity change, negative = inhibition, actives largely listed as inhibitors; AlphaScreen AMA1-biotinylated RON2 peptide binding; hit rate 0.2% among 360,000;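 also: 0% = vehicle wells and -100% = peptide control; nearly all actives have a fitted effect of over 45% in size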
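AMA1 (3D7) with his tag at 25 nM final met compounds first, then biotinylated RON2 peptide at 25 nM; detection used donor plus acceptor beads, 10 µg/mL apiece, read by AlphaScreen after 30 min at room temperature.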
FMDV inh = High Throughput Screening for Foot and Mouth Disease Virus Antivirals. FMDV antiviral cell-based qHTS. Potency, µM (titrated, usually from 57.9 µM), for the others: top-dose activity change, negative = inhibition, actives largely listed as inhibitors. hit rate 1.2% among 410,000; calls by dose curve; tested in HEK293T cells; also: read-out not given here; nearly all actives have a fitted effect of over 45% in size
AmpC inh no detg = qHTS Inhibitors of AmpC Beta-Lactamase (assay without detergent) | P00811 | hit rate 0.52% among 330,000 | AmpC nitrocefin hydrolysis, absorbance 480 nm, 0.0001% Triton | AID 485341, 2010 | Potency, µM (series often up to 57.1 µM), without a hit: at the top dose activity change, negative = inhibition, most hits filed as inhibitors;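 also: plate controls were no compound for no effect and no enzyme for full effect; nearly all actives have a fitted effect of over 20% in size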
Target sequence (P00811 whole entry, looked up): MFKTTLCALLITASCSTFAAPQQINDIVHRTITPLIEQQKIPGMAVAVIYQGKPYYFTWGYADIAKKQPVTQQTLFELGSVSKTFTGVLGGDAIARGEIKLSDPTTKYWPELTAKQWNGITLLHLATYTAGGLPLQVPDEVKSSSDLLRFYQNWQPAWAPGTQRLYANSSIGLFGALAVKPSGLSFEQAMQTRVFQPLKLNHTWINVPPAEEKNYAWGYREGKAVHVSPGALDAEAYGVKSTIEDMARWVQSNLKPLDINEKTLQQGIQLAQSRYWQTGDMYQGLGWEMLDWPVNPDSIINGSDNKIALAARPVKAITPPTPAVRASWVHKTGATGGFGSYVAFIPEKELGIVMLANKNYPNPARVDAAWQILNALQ
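AmpC (5.3 nM in the dispensed reagent) in 20 mM phosphate pH 7.0 with 0.01% (detergent screen) or 0.0001% Triton X-100 was preincubated with compounds for 15 min at room temperature. Nitrocefin was then added from an 800 uM solution, and hydrolysis was followed at 480 nm.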
AmpC inh detg = qHTS Inhibitors of AmpC Beta-Lactamase (assay with detergent); P00811; AmpC hydrolysis of nitrocefin, absorbance 480 nm, 0.01% Triton; Potency, µM (top dose mostly 114 µM), for inactives: at the top dose activity change, negative = inhibition, usual class: inhibitors; hit rate 0.041% among 370,000; AID 485294, 2010;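 also: 0% = no-compound wells and -100% = no-enzyme wells; nearly all actives have a fitted effect of over 25% in size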
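20 mM phosphate pH 7.0 + 0.01% (detergent screen) or 0.0001% Triton X-100; 5.3 nM AmpC reagent; cpd preinc 15 min RT; nitrocefin (800 uM stock) to start; A480 q20 s × 4 min; Activity was normalised to no-enzyme and no-compound control wells.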
Sm TGR inh = qHTS Assay for the Inhibitors of Schistosoma Mansoni Peroxiredoxins; Schistosoma mansoni thioredoxin glutathione reductase (TGR), Q962Y6; purified TGR, DTNB reduction, TNB absorbance 405 nm; Potency, µM (top dose mostly 114 µM), for the others: top-dose activity change, negative = inhibition, most hits filed as inhibitors; hit rate 3% among 360,000; AID 485364, 2010; also: nearly all actives have a fitted effect of over 60% in size
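TGR 20 nM + NADPH 100 uM (dispensed conc.), cpd preinc 15 min RT; start with NADPH (500 uM addition) then DTNB (15 mM addition). Kinetic TNB absorbance, 405 nm filter. Four-parameter Hill fit across titration.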
* = called active by the depositor; ? = inconclusive; nt = not tested or not shown; [ ] = dose if it differs, or a comment. This is a sample that favours compounds with a hit; in the whole collection about 4.1% have one here. Unless noted, calls follow the shape of the dose curve; as a rule, active = well fitted curve in the direction sought with a large enough effect; inconclusive = small, poorly fitted or top-dose-only effect, or another doubt; inactive = no such curve, though single readings can be large; an effect the other way counts as inactive or inconclusive. Unless noted, % is scaled to controls: 0 for no effect and ±100 for the full control effect; potency is read from the fitted curve at half-maximal effect.

SMILES | AMA1 RON2 block | FMDV inh | AmpC inh no detg | AmpC inh detg | Sm TGR inh
Fc1cc(Br)ccc1NC(=S)Nc1ccccc1 | 6% | 21% | -22% | -2% | 28µM*
Oc1ccc(C23CC4CC(CC(C4)C2)C3)cc1O | -22% | -21% | -29% | 4% | 1.8µM*
N#Cc1nc(-c2ccco2)oc1NCc1cccnc1 | 10% | nt | -18% | 0% | 89µM*
Clc1nnc(N/N=C/c2ccccc2)c2ccccc12 | 32% | 32% | 0% | 3% | 0%
CC1(C)Cc2c(C#N)c(N)sc(=S)c2CO1 | -5% | nt | -38% | -15% | ?
Cc1nnc(SCC2=C(C(=O)O)N3C(=O)C(NC(=O)Cn4nc(C(F)F)cc4C)C3SC2)s1 (stereo not given) | 29% | 2% | -13% | -2% | 40µM*
CCOC(=O)C1(CCOc2ccccc2)CCN(C(=O)c2ccc(-n3cccn3)cc2)CC1 | -8% | 22µM* | 104% | 0% | -12%
COc1ccccc1OCC(=O)O | -6% | 0% | -13% | -11% | 5%
COc1cc(N2C(=O)C=CC2=O)ccc1N1C(=O)C=CC1=O | -4% | 32µM* | nt | nt | nt
Cc1ccc2c(c1)C(C)(C)[C@]1(C)NC(=O)CCN21 | 4% | 0% | -17% | -6% | 7%
Clc1ccccc1C1CC(c2ccccc2)Nc2ncnn21 (stereo not given) | -2% | -20% | 40µM* | ? | 2%
COc1ccccc1OCC(=O)Nc1nnc(-c2ccco2)s1 | 5% | 21% | -9% | -12% | 32µM*
CC(=O)Nc1ccc(NC2=C(Cl)C(=O)c3ccccc3C2=O)cc1 | -1% | 28µM* | -20% | 17% | 0.89µM*
COc1ccc(C(=O)c2no[n+]([O-])c2C(=O)c2ccc(OC)cc2)cc1 | -3% | 40µM* | -14% | 1% | 0.35µM*
O=S(=O)(c1ccc2c(c1)OCCO2)N1CCN(c2ncnc3sccc23)CC1 | -10% | ? | -20% | -1% | -6%
O=C1C(=O)c2ccccc2C(O)=C1CCCCl | -3% | 28µM* | -17% | -5% | ?
COc1ccc(NC(=O)CN(C)S(=O)(=O)c2ccc3c(c2)CCCN3C(C)=O)cc1Cl | nt | ? | nt | -8% | -2%
O=C(CCS(=O)(=O)c1nc(-c2cccs2)cc(C(F)(F)F)n1)Nc1ccc(Br)cc1 | nt | 40µM* | nt | 6% | ?
CCS(=O)(=O)N1CC(=O)N(c2cccc(Cl)c2C)C(C)(C(=O)NC2CCCCC2)C1 (stereo not given) | nt | 9% | nt | 0% | 5%
Cc1ccc(S(=O)(=O)N2CCN(c3ncnc4sccc34)CC2)cc1C | -2% | 11µM* | -14% | ? | 2%
CC(C)(C)C(=O)NC(=S)Nc1cccc(C(=O)O)c1 | 25% | -3% | 3% | -3% | 15%
CCn1c(C)cc(C(=O)CN2C(=O)c3ccccc3S2(=O)=O)c1C | -2%[11.6 µM] | ? | -16% | -3% | -8%
CCC(=O)N1CCN(c2ccc(NC(=S)NC(=O)c3cccc([N+](=O)[O-])c3)cc2)CC1 | -7% | ? | 65% | -1% | 10µM*
O=C1CC(Nc2ccc(N3CCOCC3)cc2)C(=O)N1C1CCCCC1 (stereo not given) | -1% | -12% | -28% | -4% | 40µM*
Cc1ccc(CNC(=O)c2ccc(-c3nc(CS(=O)(=O)c4ccc(C)cc4)c(C)o3)cc2)cc1 | nt | -20% | nt | 0% | -14%
SMILES | AMA1 RON2 block | FMDV inh | AmpC inh no detg | AmpC inh detg | Sm TGR inh
COCC1CCCN(Cc2ccc3c(c2)CN(C(=O)c2ccc(OC)nc2OC)CCO3)C1 (stereo not given) | nt | 2% | nt | nt | nt
O=C1NCCCC2c3c(cc(Br)c(O)c3Br)OC12N1CCCCC1 (stereo not given) | -14% | 9% | -34% | -3% | 22µM*
O=C(O)c1ccc(NC(=S)NC(=O)c2cncc(Br)c2)cc1 | 33% | -43% | -26% | 3% | 11µM*
Cc1nn(-c2ccc(N3CCOCC3)nn2)c(C)c1CCC(=O)NCc1ccc(OC(C)C)cc1 | nt | -9% | nt | 9% | 0%
C=CCc1cc(C=C2C(=O)NC(=O)NC2=O)cc(OC)c1OCc1ccc(C(=O)O)cc1 | 0% | -16% | -50% | -3% | ?
N#Cc1cc(O)c(-n2nnc3ccccc32)cc1C#N | -3% | 26% | -14% | 1% | -12%
CN1CCN(Cc2c(F)cccc2Cl)CC1 | 14µM* | -4% | -4% | 0% | -1%
CCOC(=O)c1[nH]c2ccc(F)cc2c1NC(=O)CN1CCN(C/C=C/c2ccccc2)CC1 | -24% | 32µM* | 111% | -8% | -18%
N#CCSc1nc(Nc2ccc3c(c2)OCO3)c2ccccc2n1 | -7% | 22µM* | -35% | -12% | 11%
Cc1cccn2c(=O)c(C(=O)N3CCN(c4ccccc4)CC3)cnc12 | nt | 8% | nt | 6% | 9%
O=C(Nc1cccc([N+](=O)[O-])c1)c1cc2ccccc2cc1O | 44% | -15% | 13µM* | 0% | 7%
CC(C)c1ccc(CNc2nc(-c3ccco3)nn2C(=O)c2ccc([N+](=O)[O-])cc2)cc1 | nt | 21% | nt | 19% | -5%
CCN(c1ccccc1)S(=O)(=O)c1cc(C(=O)Nc2cccc(Cl)c2)ccc1F | 5% | 20µM* | -21% | -1% | -10%
CC(C)(C)c1ccc(S(=O)(=O)N2CCN(Cc3noc(CCC(=O)N4CCCCC4)n3)CC2)cc1 | nt | -27% | nt | ? | -3%
O=C1C(Cl)=C(Nc2ccc3cn[nH]c3c2)C(=O)c2ccccc21 | -17% | 20µM* | -38% | -3% | 0.32µM*
CCOC(=O)N1CCN(c2nc(CN3CCCCC3CCO)nc3c(C)cccc23)CC1 (stereo not given) | nt | -10% | nt | nt | nt
CCOc1ccc(NC(=O)C2CCN(S(=O)(=O)c3c(C)noc3/C=C/c3c(C)cc(C)cc3C)CC2)cc1 | nt | ? | nt | -3% | 1%
COc1ccc(-c2cc(-c3ccc(O)cc3)nc(N)c2C#N)cc1OC | 12% | 10% | -6% | 2% | -31%
NCCC[C@@H](N)C(=O)O | nt | -1% | nt | nt | nt
Cn1nnnc1Sc1ncnc2scc(-c3cccc(F)c3)c12 | nt | ? | -4% | -4% | -10%
CCN1CCCc2cc(CN(CCN3CCOCC3)C(=S)Nc3cccc(C)c3)ccc21 | 14µM* | -7% | 122% | -3% | -5%
COC(=O)c1cc(NC(=S)NC(=O)c2ccccc2)ccc1N1CCOCC1 | 55% | -18% | 24% | -5% | 25µM*
O=C(NCCc1ccccn1)C1CC12CCN(C(=O)c1c(F)cccc1Cl)CC2 (stereo not given) | nt | 5% | nt | nt | nt
COc1ccc(CNC(=O)[C@H](Cc2ccccc2)NC(=O)C2CCNCC2)cc1 | 12% | -13% | 4% | -4% | 32µM*
c1nc(N2CCOCC2)c2cc(-c3ccoc3)ccc2n1 | nt | 1% | nt | nt | nt
CCCC(=O)Nc1ccc(-c2csc(NNC(C)=O)n2)cc1 | 71% | 29% | -4% | 8% | 25µM*
